Compound activity as filed in PubChem.
TbREL1 inh: TbREL1 RNA ligase inhibitors, primary screen, biochemical, FRET fluorescence; inhibition, % at 9.66 µM; TbREL1 RNA ligation; AID 1117264, 2014; hit rate 0.49% among 89,000; RNA-editing ligase 1, mitochondrial (Trypanosoma brucei brucei), P86926;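 active = inhibition above the mean inhibition across all screened compounds plus 3 SD, cut at about 11% in these data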;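 also: 0% = plate median of test wells and 100% = NSC42067 control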
Target sequence (P86926 whole entry, looked up): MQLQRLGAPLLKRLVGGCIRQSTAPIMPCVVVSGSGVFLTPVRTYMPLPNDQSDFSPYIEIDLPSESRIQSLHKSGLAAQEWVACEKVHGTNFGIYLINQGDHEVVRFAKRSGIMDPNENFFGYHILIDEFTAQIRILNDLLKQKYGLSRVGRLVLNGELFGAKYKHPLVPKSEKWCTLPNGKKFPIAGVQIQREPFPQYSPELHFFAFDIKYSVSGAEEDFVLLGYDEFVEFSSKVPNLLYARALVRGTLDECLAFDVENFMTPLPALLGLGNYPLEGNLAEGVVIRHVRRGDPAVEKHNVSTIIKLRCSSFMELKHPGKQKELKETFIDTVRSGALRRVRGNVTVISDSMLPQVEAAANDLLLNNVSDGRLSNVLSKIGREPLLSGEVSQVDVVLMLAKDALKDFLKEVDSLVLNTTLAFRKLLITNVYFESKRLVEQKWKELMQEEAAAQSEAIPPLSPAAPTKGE
Active calls of the source: *. This excerpt belongs to a sample that is enriched for hits.

SMILES	TbREL1 inh
C=CC(=O)Nc1ccc(N(C)c2ccnc(Nc3ccc(N4CCN(C)CC4)cc3)n2)cc1	11.7*
CC1(C)CC(=O)N(CC(=O)N2CCN(c3cccc(Cl)c3Cl)CC2)c2ccccc2S1(=O)=O	-2.8
O=C(CSc1nc2ccccc2[nH]1)NN=Cc1ccccc1C(=O)O	4.7
CN(CCC#N)C(=O)COC(=O)c1ccc2[nH]c3c(c2c1)CCCC3	1.5
COC(=O)[C@]12C[C@H](CC(=O)NCc3cccs3)C(=O)N(Cc3cccc4ccccc34)C1=C[C@H](C(C)C)O[C@@H]2C1CC1	0.8
COc1cc(C(=O)NNC(=O)c2ccc(NC(C)=O)cc2)cc(OC)c1OC	0.7
COc1ccc(C(=O)NCCS(=O)(=O)NCCc2ccccc2)cc1	1.7
CC1CCN(C2CCN(S(=O)(=O)c3ccc(F)cc3)CC2)CC1	7.3
CCOc1ccc(C(=O)O)cc1OC	-1.1
CCC(=O)NC(c1cccs1)c1ccc2cccnc2c1O (stereo not drawn)	-0.1
NC(=O)c1ccc(NC(=O)CSc2nnc(-c3ccccc3)n2-c2ccccc2)cc1	-4.2
COC(=O)c1ccc2nc(-c3ccc(C)cc3)c(Cc3cccc(F)c3)n2c1	6.5
COC(=O)[C@]12C[C@H](CC(=O)NCc3ccc(C)o3)C(=O)N(Cc3ccc(Cl)cc3Cl)C1=C[C@H](C(C)C)O[C@@H]2C1CC1	-4.7
CC(C)CNC(=O)COC(=O)c1c2c(nc3ccccc13)/C(=C\c1cccs1)CC2	-4.4
CCC[C@H]1[C@@H](NC(=O)/C=C/c2ccccc2)CC[C@@]23CCCN2C(=O)CCC[C@@H]13	-1.7
CCOC(=O)c1ccc(NC(=O)CSc2nnc(-c3cccc(C)c3)n2C)cc1	1.2
COc1ccccc1NC(=O)OC1CC2CC1[C@H]1CCCCN1[C@H]2Cc1ccccc1 (stereo partly drawn)	-1.9
COC(=O)C1=C(C)N(Cc2ccc(Cl)cc2)C(=S)NC1c1ccc(OC)cc1 (stereo not drawn)	-3.1
COc1ccc(-c2c[n+](CC(=O)OC3CC(C)CCC3C(C)C)c3n2CCC3)cc1 (stereo not drawn)	14.9*
O=C(O)CN1C(=O)C2C3C=CC(C2C1=O)C1C(=O)N(CC(=O)O)C(=O)C31 (stereo not drawn)	4.2
C/C(=N\NC(=O)CNc1cccc(C)c1)c1ccc(Br)s1	-0.9
CCOC(=O)c1c(C)n(C)c2ccc(OCC(N)=O)cc12	6.0
N=c1n(CCO)c2ccccc2n1CCN1CCCCC1	5.5
C=C(C)Cn1c(SCC(=O)NN=Cc2c(O)ccc3ccccc23)nnc1-c1ccc(Br)cc1	-1.4
COc1ccc(CCN(Cc2cccs2)S(=O)(=O)c2ccc(F)cc2)cc1OC	0.1
SMILES	TbREL1 inh
O=c1cc(-c2ccc(O)c(O)c2)oc2cc(O)c([C@@H]3O[C@H](CO)[C@@H](O)[C@H](O)[C@H]3O)c(O)c12	47.6*
COC(=O)[C@]12C[C@H](CC(=O)NCc3ccc(C)o3)C(=O)N(CCc3ccc(OC)c(OC)c3)C1=C[C@H](COCc1ccccc1)O[C@@H]2C	-6.3
C/C(=N/NC(=O)CN1CCN(Cc2ccccc2Cl)CC1)c1cccc(O)c1	2.4
COc1ccc(-n2c(SCC(=O)Nc3ccc(S(=O)(=O)Nc4cc(C)nc(C)n4)cc3)nnc2-c2ccco2)cc1	4.0
COc1ccc2ccccc2c1-c1c(C(=O)c2ccc(Br)cc2)[nH]c(N)c1C(=O)NC1CCCCC1	-1.2
COc1cccc2sc(N(CCCN(C)C)C(=O)c3ccc(S(=O)(=O)N4CCc5ccccc5C4)cc3)nc12	4.6
COc1ccccc1CC(=O)NCCN1C(=O)C2C3C=CC(C3)C2C1=O (stereo not drawn)	-1.6
CCCCC#CC(CC)NCc1ccc(OC)cc1OC (stereo not drawn)	-1.4
Cc1ccccc1OCC(O)CNC1CCC(NCC(O)COc2ccccc2C)CC1 (stereo not drawn)	17.0*
CC(C)=CC([C@]12C[C@H](CO)N[C@@H]1Nc1ccccc12)S(=O)(=O)c1ccccc1 (stereo partly drawn)	-8.3
O=C(c1ccco1)N1CCN=C1SCc1cccc(F)c1	1.0
CC(=O)N(C)c1ccc(NC(=O)/C=C/c2ccccc2Cl)cc1	-3.3
C[C@H]1[C@H](NC(=O)c2ccc(Cl)cc2)CC[C@@]23CCCN2C(=O)CCC[C@@H]13	-3.6
C#CCOCCOCCOCCNc1nc(N2CCN(C(=O)CCCCCCCCCCNC(=O)[C@H](CCCCN)n3cc(CCO)nn3)CC2)nc(N2CCN(C(=O)CCCCCCCCCCNC(=O)[C@H](CCCCN)n3cc(CCCC(=O)O)nn3)CC2)n1	11.9*
O=C(NCCCc1ccccc1)[C@H](CO)NC1(C(=O)NCCc2c[nH]c3ccccc23)CCCCC1	-2.5
OC(c1ccccc1)(c1ccccc1)C1CCN(CCCOc2ccc(Cl)cc2)CC1	9.0
CC(=O)Oc1cc(C(=O)OCC(=O)NC23CC4CC(CC(C4)C2)C3)cc(OC(C)=O)c1OC(C)=O	12.3*
CC(C)C[C@H](NC1(C(=O)NCCc2c[nH]c3ccccc23)CCOCC1)C(=O)NCCCc1ccccc1	-1.7
CN(CCC#N)C(=O)COC(=O)c1c2c(nc3ccccc13)/C(=C/c1ccco1)CC2	20.8*
O=C(CSc1nnc(Cn2c(=O)sc3ccccc32)n1-c1ccccc1)N1CCCCCC1	12.2*
Cc1ccc(C(=O)CCC(=O)Nc2ncccc2O)cc1	-1.8
COc1ccccc1CN[C@@H]1CC[C@@]23CCCN2C(=O)CCC[C@H]3C1	2.4
